The values that follow come from PubChem BioAssay (Tox21).

A number with no mark means an inactive call. Where a call stands in place of a potency, no number is given. Activity calls are given as the source filed them. The call rests on the fitted dose curve.

Chain of Acetylcholinesterase (Homo sapiens) (P22303 whole entry, looked up): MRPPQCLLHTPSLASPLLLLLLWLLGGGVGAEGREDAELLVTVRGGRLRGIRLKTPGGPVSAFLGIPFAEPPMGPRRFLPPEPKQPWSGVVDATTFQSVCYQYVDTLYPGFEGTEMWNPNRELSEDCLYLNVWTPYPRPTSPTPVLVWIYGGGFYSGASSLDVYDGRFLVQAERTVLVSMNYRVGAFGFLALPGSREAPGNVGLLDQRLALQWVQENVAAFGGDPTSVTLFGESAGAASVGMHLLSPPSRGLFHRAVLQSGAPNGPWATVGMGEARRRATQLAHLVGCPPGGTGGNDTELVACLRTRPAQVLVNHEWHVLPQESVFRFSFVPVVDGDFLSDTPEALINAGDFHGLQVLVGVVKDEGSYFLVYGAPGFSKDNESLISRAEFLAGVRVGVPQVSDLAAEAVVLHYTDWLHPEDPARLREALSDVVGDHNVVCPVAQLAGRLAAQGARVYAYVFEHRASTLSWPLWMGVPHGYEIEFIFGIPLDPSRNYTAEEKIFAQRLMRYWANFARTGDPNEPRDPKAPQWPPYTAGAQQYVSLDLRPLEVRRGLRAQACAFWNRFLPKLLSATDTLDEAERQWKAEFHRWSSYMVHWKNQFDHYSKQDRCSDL

This assay addresses Acetylcholinesterase (Homo sapiens) (UniProt P22303). Briefly: Acetylcholinesterase (AChE) small molecule antagonists: enzyme-based qHTS assay with human liver microsomes (AID 1347399). Further: nearly all actives have a fitted effect of over 60% in size. To be noted: Potency: qHTS inhibition; outcome: qHTS inhibition; series mostly up to 115 µM. The source says: National Center for Advancing Translational Sciences [NCATS]
Division of Preclinical Innovation [DPI]
U.S. Environmental Protection Agency [EPA]
National Institutes of Environmental Health Sciences [NIEHS]
National Toxicology Program [NTP]
U.S. Food and Drug Administration [FDA]
Acetylcholinesterase (AChE) is the primary cholinesterase in the body that hydrolyzes a key neurotransmitter, acetylcholine. Inhibition of AChE activity can lead to neurotoxicity. The known inhibitors include organophosphorous pesticides (OP), chemical warfare agents, drugs, and various phytochemicals. Some compounds like OP compounds may need metabolic activation to be active AChE inhibitors. The cytochrome P450 (CYP) superfamily in the human microsomes is responsible for the metabolism of various endogenous and exogenous compounds.
An enzyme-based assay with the recombinant human AChE, human liver microsomes and Amplite Colormetric acetylcholinesterase assay kit (AAT Bioquest, Sunnyvale, CA) was used to evaluate compounds in the Tox21 10K library that need metabolic activation for AChE inhibition. The assay uses 5, 5-dithiobis-(2-nitrobenzoic acid) (DTNB) to quantify the thiocholine produced from the hydrolysis of acetylthiocholine by AChE.
Tox21 Assay Protocol Summary:
For the enzyme-based AChE assay with microsomes addition, a mixture of human AChE (50 mU/mL) and human liver microsomes (0.25 mg/mL, final concentration) in 3 uL/well was dispensed into black, clear-bottom 1536-well plates using a Multidrop Combi dispenser (Thermo Scientific, MA). Then, 23 nL of compound or DMSO (vehicle control) was transferred into the assay plates by a Pintool Station (Wako Automation, CA). Following compound addition, 1 uL of NADPH (0.25 mg/mL, final concentration) was transferred to the assay plate by a Flying Reagent Dispenser (Beckman Coulter, CA). The plates were incubated for 30 min at 37 C and 5% CO2, followed by the addition of 4 uL of colorimetric detection cocktail solution (DTNB, acetylthiocholine) into each well using a Flying Reagent Dispenser (Beckman Coulter, CA) and then 10 min incubation at room temperature.
Consider `CC(C)(C)C(=O)C(Cl)Cl`, for which the Potency result was “inactive”.
On the same count and under the same terms, then `CCC(CC)(CNC(=O)CCCO)c1cccc(OC)c1`, with “inactive”.
On the same count and under the same terms, the entry for `CCCOC(=O)Cc1ccc(OCC(=O)N(CC)CC)c(OC)c1` is “inactive”.
With `CCOC1Oc2ccc(OS(C)(=O)=O)cc2C1(C)C` (stereo not given), the Potency entry is “inactive”.
Same read-out and setting: the entry for `O=c1[nH]c2ccccc2n1C1CCNCC1` is “inactive”.
On the same count and under the same terms, the entry for `ClCCN1CCCC1` is “inactive”; for `NCC1(CC(=O)O)CCCCC1` it is “inactive”; for `N[C@@H](Cc1ccc(Oc2cc(I)c(O)c(I)c2)c(I)c1)C(=O)O` it is “inactive”.
Same read-out and setting: the entry for `CCC1(c2ccccc2)CCC(=O)NC1=O` (stereo not given) is “inactive”.
Consider `CC1=C2[C@H]3OC(=O)[C@@H](C)[C@@H]3CC[C@@]2(C)C=CC1=O`, for which the Potency entry was “inactive”.
The same measure, in the same setting: then `O=C(O)c1c(Cl)ccc2cc(Cl)cnc12`, with “inactive”; and `[O-][Br+2]([O-])O`, with “inactive”.
Still for that read-out and setting: then `CN(C)CCc1c[nH]c2cccc(OP(=O)(O)O)c12`, with “inactive”; and `CN=CNc1ccc(C)cc1C`, with “inactive”; and `O=S1(=O)OCCO1`, with “inactive”.
Same read-out and setting: the entry for `O=CCCl` is “inactive”; for `CCNc1nc(Cl)nc(NC(C)(C)C)n1` it is “inactive”.
Regarding `CCOC(=O)N(C)N=O`, the Potency result is “inactive”.
Same read-out and setting: then `CCOC(=O)COc1ccc(Cl)cc1Cl`, with “inactive”.
The same measure, in the same setting: then `CC(Cc1ccccc1)NCCn1cnc2c1c(=O)n(C)c(=O)n2C` (stereo not given), with “inactive”.
As to `CCCCCCC(=O)CCCCCC/C=C/C[C@@H](O)[C@H](O)[C@@](N)(CO)C(=O)O`, the activity change, negative = inhibition is -0.169% [at 23.6 µM].
With `CCOP(=O)(CN(CCO)CCO)OCC`, the Potency result is “inactive”.
On the same count and under the same terms, then `CNC(=O)NC(O)C(Cl)(Cl)Cl` (stereo not given), with “inactive”.
The same measure, in the same setting: then `ClC1=C(Cl)C2(Cl)C(CBr)CC1(Cl)C2(Cl)Cl` (stereo not given), with “inactive”; and `CN(CCO)CCO`, with “inactive”.
Same read-out and setting: the entry for `O=C(Cl)CCl` is “inactive”; for `Cn1c(CCCC(=O)O)nc2cc(N(CCCl)CCCl)ccc21` it is “inactive”.
Regarding `CS(=O)(=O)c1ccc(C(=O)C2C(=O)CCCC2=O)c(Cl)c1COCC(F)(F)F`, the Potency result was “inactive”.
Still for that read-out and setting: then `CC(C)(C)c1cc(O)ccc1O`, with “inactive”; and `BrCC1CO1` (stereo not given), with “inactive”.
On the same count and under the same terms, the entry for `Cc1ccc2cc(C)ccc2c1` is “inactive”; for `C=C1CC[C@@]2(O)[C@H]3Cc4ccc(O)c5c4[C@@]2(CCN3CC2CC2)[C@H]1O5` it is “inactive”; for `CCOC(=O)NC(C)(C)Cc1ccc(Cl)cc1` it is “inactive”.
On to `O=C(O)C(Br)(Br)Br`, for which the Potency entry is “inactive”.
Regarding `C=C(Cl)CCl`, the Potency entry is “inactive”.
On the same count and under the same terms, then `C(COCC1CO1)OCC1CO1` (stereo not given), with “inactive”; and `ClCC1CO1` (stereo not given), with “inactive”.
Consider `OCC(Cl)CCl` (stereo not given), for which the Potency entry was “inactive”.
On the same count and under the same terms, then `CCN(CC)C1CCCCC1`, with “inactive”; and `Clc1nc(Cl)nc(Nc2ccccc2Cl)n1`, with “inactive”.
